{
  "source": "PubChem BioAssay (NCATS)",
  "note": "Records with an inconclusive call do not appear. Unmarked numbers belong to inactive results. Calls come from the whole dose curve; as a rule, active = well fitted cell-killing curve with a large enough effect; inconclusive = small, poorly fitted or top-dose-only effect, or effect the other way; inactive = no such curve, though single readings can be large or run the other way.",
  "data": [
    {"assay": "Viability qHTS for spleen associated tyrosine kinase inhibitor (SYKi) naive MV4-11 cells (AID 1963823); note: nearly all actives have a fitted effect of over 40% in size", "details": "MV4-11 AML viability, CellTiter-Glo luminescence, 72 h; series mostly up to 45 µM; viability (% of control): at the top concentration", "procedure,_shortened": "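Read-out: CellTiter-Glo luminescence. Exposure: 72 hr, 37 C, 5% CO2, 95% humidity. Cells: MV4-11 without SYK inhibitor history, 500/well, qHTS format.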", "values": [
      {"smiles": "CC(=O)SC[C@@H](Cc1ccccc1)C(=O)NCC(=O)OCc1ccccc1", "viability (% of control)": "79.6%"},
      {"smiles": "O=C(NCCN1CCCC1)c1cc(-c2ccc(CN3CCOCC3)cc2)nc2ccc(F)cc12", "viability (% of control)": "48.8% [at 17.3 µM]"},
      {"smiles": "O=C(O)c1ccncc1Nc1nn(CCN2CCC(F)(F)CC2)c2ccc(F)cc12", "viability (% of control)": "85.1%"},
      {"smiles": "CCC(CC)n1ccc2c(C(=O)NCc3c(C)cc(C)[nH]c3=O)cc(C#N)cc21", "viability (% of control)": "88.2%"},
      {"smiles": "CC(C)C1(O)NC(=O)C(CC2(O)c3ccccc3N3C(=O)C(C)(C)NC32)n2c1nc1ccccc1c2=O", "note": "(configuration not stated)", "viability (% of control)": "50.3% [at 17.3 µM]"},
      {"smiles": "COC(=O)C12C(=O)C(C)=C(O)C1(C)C(C)=CC1C3(CO)CCC(O)C(C)(C)C3CCC12C", "note": "(configuration not stated)", "viability (% of control)": "75.1% [at 17.3 µM]"},
      {"smiles": "CC(=O)O[C@H]1C[C@@H](O)C(C)(C)C2C[C@@H](OC(C)=O)[C@@]3(C)C4=CCC(C(CO)CC(O)C5OC5(C)C)[C@]4(C)CCC3[C@]21C", "note": "(some centres not stated)", "viability (% of control)": "59.9% [at 17.3 µM]"}
    ]}
  ]
}
